Data on 40 compounds can be found in PubChem BioAssay (Tox21).

“And” between values parts separate entries of the source, which are not always exact repeats. Identical values can stand only once. Results filed as inconclusive are left out. Where a call stands in place of a potency, no number is given. The source made the active and inactive calls. Calls follow the shape of the dose curve; as a rule, active = well fitted activation curve with a large enough effect in the repeat runs; inconclusive = weak or mixed curves, or effect the other way; inactive = no such curve, though single readings can be large or run the other way.
Potency is read from the fitted curve at half-maximal effect.

This test in a line: qHTS assay to identify small molecule agonists of the retinoic acid receptor (RAR) signaling pathway (AID 1159553). To be noted: C3RL4 RARE luciferase reporter, agonist, 6 h; series mostly up to 73.3 µM. The text has this: National Center for Advancing Translational Sciences [NCATS] NIH Chemical Genomics Center [NCGC] U.S. Environmental Protection Agency [EPA] National Institutes of Environmental Health Sciences [NIEHS] National Toxicology Program [NTP] Assay overview: All-trans Retinoic acid (atRA) is the potent natural metabolite of retinol and plays an important role in normal embryonic development and maintenance of cellular phenotype in adult animals. atRA is the activating ligand for the retinoic acid receptors (RARs) which form heterodimers with retinoid X receptors (RXRs) on the retinoic acid response element (RARE). Through activation of the RAR/RXRs nuclear receptors, atRA regulates the transcription of a large number of protein-coding genes and regulatory RNAs. Intracellular levels of atRA are controlled by the retinol signaling pathway (RSP) that regulates the biosynthesis and catabolism of atRA to maintain physiological levels. Chemicals that interfere with the RSP can cause abnormal intracellular levels of atRA and therefore are potential developmental toxicants. To assess compounds for the potential adverse effect on embryonic development through interfering with retinol signaling, a cell-based RARE luciferase reporter gene assay was used. C3RL4 cell line (OARSA/CFSAN/FDA, Laurel, MD) was used to screen Tox21 10K compound library for identifying activators of the RSP.
Assay Protocol Summary: C3RL4 cells were seeded at 1,000/well in 5 uL of assay medium into white solid 1,536-well tissue culture plates (Greiner Bio-One North America Inc. Monroe, NC) using a Multidrop Combi (Thermo Scientific, Waltham, MA) dispenser. After incubation at 37 C and 5% CO2 for an overnight, 23 nL of compounds dissolved in DMSO, positive control or DMSO only were transferred by a Pintool station (Kalypsys, San Diego, CA). After 6 hr incubation at 37 C and 5% CO2, 5 uL of Amplite Luciferase reagent (AAT Bioquest Inc. Sunnyvale, CA) was added to each assay plate using a Flying Reagent Dispenser (FRD) (Aurora Discovery, San Diego, CA). Luminescence was quantified on a ViewLux plate reader (PerkinElmer, Waltham, MA) after 30 min incubation at room temperature.
In the case of `C=CCSSCC=C`, the Potency entry was “inactive”.
Consider `CCOP(=O)(SC(C)CC)N1CCSC1=O` (stereo not given), for which the Potency entry was “inactive”.
Under `O=C(Cl)OCCOCCOC(=O)Cl` stands “inactive”.
Consider `CC(C)(C)N(NC(=O)c1ccc(Cl)cc1)C(=O)c1ccccc1`, for which the Potency entry is “inactive”.
Take `NNCCO`: the Potency entry is “inactive”.
Turning to `CCSCc1ccccc1OC(=O)NC`, the Potency result was “inactive”.
The entry for `C1CS1` is “inactive”.
The entry for `CN1C(=O)CN=C(c2ccccc2)c2cc([N+](=O)[O-])ccc21` is “inactive”.
Regarding `O=C(O)COc1cc(Cl)c(Cl)cc1Cl`, the Potency result was “inactive”.
Under `COCc1cnc(C2=NC(C)(C(C)C)C(=O)N2)c(C(=O)O)c1` (stereo not given) stands “inactive”; under `CCC(C)Cl` (stereo not given), “inactive”.
Under `OCCCl` stands “inactive”; under `CCCCCBr`, “inactive”; under `CCCCC1C(=O)NC(=O)N(C2CCCCC2)C1=O` (stereo not given), “inactive”.
With `O=C(N[C@H]1CN2CCC1CC2)c1ccc2c(c1)OCCO2`, the Potency entry is “inactive”.
The entry for `CC(C)(C)c1ccc(CCOc2ncnc3ccccc23)cc1` is “inactive”.
As to `Cc1nc2ccccc2c(=O)n1-c1ccccc1Cl`, the Potency entry was “inactive”.
Under `O=S(=O)(c1ccccc1)c1ccccc1` stands “inactive”.
Consider `C[C@]12CC[C@H]3[C@@H](CCC4=CC(=O)CC[C@@H]43)[C@@H]1CC[C@@H]2OC(=O)CCc1ccccc1`, for which the Potency result is “inactive”.
For the compound `C=CCc1ccccc1O`, the Potency result was “inactive”.
The entry for `CC(Oc1cc(Cl)c(Cl)cc1Cl)C(=O)O` (stereo not given) is “inactive”.
Consider `CC[N+]1(CCOC(=O)C(O)(c2ccccc2)c2ccccc2)CCCCC1`, for which the Potency entry is “inactive”.
As for `O=P(OCC(Br)CBr)(OCC(Br)CBr)OCC(Br)CBr` (stereo not given), the Potency result was “inactive”.
Under `FC(Cl)(Cl)C(F)(Cl)Cl` stands “inactive”; under `CCOP(=O)(O)C(N)=O`, “inactive”; under `Clc1ccc(Cl)c(Cl)c1`, “inactive”.
The entry for `CCCCCl` is “inactive”; for `CN(C)C(=O)Nc1cccc(OC(=O)NC(C)(C)C)c1` it is “inactive”.
Under `NP(N)(=O)NC(=O)c1ccc(F)cc1` stands “inactive”; under `CCNC(=O)NC(=O)/C(C#N)=N/OC`, “inactive”; under `O=C(NC(=O)c1cc(F)c(F)cc1Cl)Nc1cc(F)ccc1N1CCC(C(=O)O)CC1`, “inactive”.
`Cc1cccc(C)c1NC1=NCCCS1`: the Potency entry was “inactive”.
Under `C=C(C)C(=O)OCCCCOC(=O)C(=C)C` stands “inactive”; under `c1ccc2c(c1)-c1cccc3cccc-2c13`, “inactive”; under `C1CCNCC1`, “inactive”.
Take `O=C1NC(=O)C(=O)C(=O)N1`: the Potency entry was “inactive”.
For `CN[C@@H](C)[C@H](O)c1ccccc1`, the Potency result was “inactive”.
Under `c1ccc2sc(SNC3CCCCC3)nc2c1` stands 30.3 µM (active) and 68.6 µM (active); under `C[N+](C)(C)CCOC(=O)C(O)(c1ccccc1)c1ccccc1`, “inactive”; under `FC(F)OC(F)(F)C(F)Cl` (stereo not given), “inactive”.
